Laboratory results reported in PubChem BioAssay AID1554 (Broad Institute, 2009).
Values joined by “and” are separate entries in the source; they are usually repeats but may differ in a detail not shown here. Identical values can stand only once. Among all 300,000 compounds or so, about 520 (0.17%) were called active. The full list was thinned out, with actives kept by preference. Values without a mark were called inactive. Rule as the data show it: active = inhibition above about 50%; inconclusive = no clear call, values can overlap the other calls; inactive = below that.

assay: PubChem AID 1554; settings: BJeLR (HRASV12) viability, CellTiter-Glo ATP luminescence, 48 h; active compounds read high; concentration not given here

Compared with `Cc1cc(C)c(NC(=O)CN2CCCCCC2)c(C)c1`, `CCOC(=O)C1CCCN(S(=O)(=O)c2ccc3c(c2)C(C)(C)C(=O)N3C)C1` (configuration not stated) is lower in inhibition: -2.78% for the first, -8.48% for the second.

First: CN1CCN(c2ccc(NC(=O)c3ccccc3)cc2)CC1
Second: COc1cccc(C(=O)Nc2ccc(N3CCN(C(=O)c4ccco4)CC3)cc2)c1
The inhibition of the first is lower: -5.43% for the first, 11.7% for the second.

Going from `Cc1[nH]c2ccccc2c1-c1ccc(Cl)nn1` to `C=CCc1c(C)nc2cc(-c3ccccc3)[nH]n2c1=O`, the inhibition falls from 7.01% to 2.64%.

Going from `CC(C)(C)SCCSC1=CC(=O)CC(c2ccccc2)C1` (configuration not stated) to `CCOC(=O)C1=C(CSc2nnnn2C)N(C)C(=O)NC1c1ccccc1` (configuration not stated), the inhibition falls from 7.66% to 0.916%.

First: CCCCCN1CC(O)=C(c2ccccc2)C1=N
Second: CCCc1cc(=O)[nH]c(SCC(=O)OCc2ccccc2)n1
The inhibition of the first is lower: -8.91% for the first, -0.726% for the second.

First: CCCCCCCCn1c2c(c(=N)c3c1CCC3)CCCC2
Second: O=C1C2CCCN2C(=O)N1CCCCN1CCN(c2cccc(C(F)(F)F)c2)CC1 (configuration not stated)
The inhibition of the first is higher: 24.6% for the first, -4.72% for the second.

First: Cn1c(Cc2cccs2)nnc1SCC(=O)Nc1ccccc1
Second: CC(C)Cn1c(=O)c2ccccc2n2c(CCC(=O)NCc3ccccn3)nnc12
The inhibition of the first is lower: -23.8% for the first, -6.38% for the second.

Going from `COC(=O)c1ccc(COC(=O)c2c(C)nn(Cc3ccccc3Cl)c2Cl)o1` to `O=C(CCC(=O)n1ncc2ccccc21)NCc1ccccc1Cl`, the inhibition rises from -0.748% to 2.75%.

First: N#Cc1cccc(CN2CCC(=O)N([C@H](CO)c3ccccc3)CC2)c1
Second: COc1ccc(CN(C)C(=O)CC(c2ccccc2)c2ccccc2)cc1
The inhibition of the first is higher: 4.84% for the first, 3.85% for the second.

Going from `Cc1ccc(-c2nn(-c3ccccc3)cc2/C=N/NC(=O)c2ccc3c(c2)OCO3)cc1` to `Cc1ccc(-c2nn(-c3ccccc3)cc2CN(Cc2ccccc2)C(=O)CCC(=O)O)o1`, the inhibition falls from 11.4% to -0.0578%.

Compared with `COc1ccc(S(=O)(=O)N2CCOC2CNC(=O)C(=O)NCc2ccc(F)cc2)cc1` (configuration not stated), `COc1ccc(NC(=O)CN(C)C(=O)c2ccc(NC3CC3)c([N+](=O)[O-])c2)cc1` is lower in inhibition: 6.34% for the first, -1.94% for the second.

Compared with `Cc1nnc(SC(C)C(=O)Nc2ccc(S(=O)(=O)NC3CCCCC3)cc2)s1` (configuration not stated), `COc1cc(NS(=O)(=O)c2ccc(NC(=S)NC(=O)c3ccc(Br)cc3)cc2)ncn1` is higher in inhibition: -6.12% for the first, -4.7% for the second.

Compared with `Cc1cc([N+](=O)[O-])nn1Cc1ccc(F)cc1`, `Cc1ccccc1NC(=O)c1nn(-c2ccc(F)c(F)c2)ccc1=O` is lower in inhibition: 7.4% for the first, -12.5% for the second.

Going from `CCCc1cc(=O)[nH]c(SCC(=O)c2cc(C)n(CCC)c2C)n1` to `COc1ccccc1CCC(=O)OCC(=O)N1CCN(S(=O)(=O)c2ccc(C)cc2C)CC1`, the inhibition falls from 0.606% to -5.89%.

Going from `CC(C)(C)c1ccc(/C=C2\SC(=O)N=C2N)cc1` to `Cc1cccc(NC(=O)/C=C/c2ccc3c(c2)OCO3)n1`, the inhibition falls from -2.23% to -11.7%.

Going from `CC(NC(=O)CC1SC(N)=NC1=O)c1ccccc1` (configuration not stated) to `COc1ccc(COC(=O)NC(C(=O)O)c2ccccc2)cc1` (configuration not stated), the inhibition falls from 4.16% to -0.701%.

First: Brc1ccc2c(c1)[C@H]1OCC[C@H]1[C@@H](c1cccs1)N2
Second: CN(C)N1C(N)=C(C#N)C(c2ccc(Br)cc2)C2=C1CCCC2=O (configuration not stated)
The inhibition of the first is higher: 10.2% for the first, -10.4% for the second.

Compared with `CSCCC(NC(=O)COc1ccccc1)C(=O)OCCOc1ccc(Br)cc1` (configuration not stated), `CCN1C(=O)[C@@H]2[C@@H](c3ccc(-c4ccccc4)cc3)N3CCCC[C@@]3(C(=O)OC)[C@@H]2C1=O` is higher in inhibition: 5.25% for the first, 6.3% for the second.

First: CCN(CC)CCCN=C(N)N
Second: CCOC(=O)C1CCN(S(=O)(=O)c2ccc3c(c2)N(C(C)=O)CCO3)CC1
The inhibition of the first is lower: -2.78% for the first, 6.7% for the second.

Going from `Nc1nc(-c2sc3nc4c(cc3c2N)CCCC4)nc(N2CCOCC2)n1` to `N#C/C(=C(\O)C(F)(F)F)c1nnc2n1CCCCC2`, the inhibition rises from -1.17% to -1.07%.

In the case of `COc1cccc(C(=O)Nc2ccc(N3CCCC3)cc2)c1`, the inhibition is reported as 52.9% (active).
For `CC1=C/C(=N\OS(=O)(=O)c2ccccc2)C=CC1=O`, the inhibition was 91.4% (active).
For `CCCCCCCCCCCCn1ccc(=N)cc1`, the inhibition was 87.5% (active).
In the case of `CCc1ccc(-c2nn(-c3ccccc3)cc2CSC(=N)N)cc1`, the inhibition is reported as 103% (active).
For `CCCc1cc(=O)[nH]c(SCC(=O)c2c(N)n(CC(C)C)c(=O)n(C)c2=O)n1`, the inhibition was 63.2% (active).
For `COC(=O)[C@H]1[C@H]2C[C@H]3c4[nH]c5ccccc5c4CCN3C[C@@H]2CC[C@@H]1O`, the inhibition was -6.61% and 2.06%.
In the case of `COc1ccc(C(CCN(Cc2ccc(OC)c(OC)c2)C(=O)CCl)c2ccccc2)cc1` (configuration not stated), the inhibition is reported as 85.3% (active).
